# Experimental data reported in PubChem BioAssay (NCI).
# This is part of a sample that, as a whole, favours compounds with a hit. Of some 83,000 tested, about 20% had one in any assay.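 How to read the values: 0–100, growth inhibition (40 = 60% inhibited); 0, no net growth; -100 to 0, cell death (-40 = 40% of starting cells died; -100 = all dead).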 Unmarked numbers belong to inactive results. Activity calls are given as the source filed them. How the source made its calls: active means growth percent below 10; inactive means the rest.
# Tests used:
# Experiment in all cases: NCI-60 one-dose screen, 48 h (100 = growth as untreated, 0 = no growth, -100 = all killed)
# Settings in all cases: 10 µM unless noted
# [1] = tested on: SR leukemia
# [2] = tested on: RPMI-8226 leukemia
# [3] = tested on: OVCAR-8 ovarian
# [4] = tested on: OVCAR-5 ovarian
# [5] = tested on: OVCAR-4 ovarian
# [6] = tested on: SK-OV-3 ovarian
# [7] = tested on: IGROV1 ovarian
# [8] = tested on: OVCAR-3 ovarian
# [9] = tested on: HS 578T breast
# [10] = tested on: NCI/ADR-RES ovarian
# [11] = tested on: T-47D breast
# [12] = tested on: BT-549 breast
# [13] = tested on: MDA-MB-435 melanoma
# [14] = tested on: SW-620 colon
# [15] = tested on: MCF7 breast
# [16] = tested on: HCT-116 colon
# [17] = tested on: HCC-2998 colon
# [18] = tested on: KM12 colon
SMILES,growth [1],growth [2],growth [3],growth [4],growth [5],growth [6],growth [7],growth [8],growth [9],growth [10],growth [11],growth [12],growth [13],growth [14],growth [15],growth [16],growth [17],growth [18]
COc1ccc(-c2cc(-c3ccc(Nc4nc(Nc5ccc(Cl)cc5)nc(Nc5ccc(Cl)cc5)n4)cc3)no2)cc1,2.43% (active),12.5%,85.7%,86%,77.4%,127%,63.8%,71.1%,90.2%,81.8%,70.7%,89.8%,71.3%,88.7%,60.6%,53.3%,11.4%,82%
Cc1oc2ccc(O)c(CN3CCCCCC3)c2c1C(=O)Nc1ccc(C(F)(F)F)cc1,-8.44% (active),75.1%,66.3%,85.8%,58.6%,76.3%,54.3%,62%,65.5%,53.6%,74%,78.5%,58.2%,67.4%,48.1%,32.7%,11.2%,65.5%
COCCn1cc(-c2nc(-c3cc4cccnc4n3C)cs2)c2cc(OC)ccc21,31%,41%,48.9%,37.5%,8.84% (active),50%,28.4%,6.53% (active),56.8%,45.9%,-15.9% (active),27%,89.6%,77.1%,2.86% (active),46.1%,39.6%,6.09% (active)
Cc1c(C(=O)C(SC(=S)N2CCOCC2)SC(=S)N2CCOCC2)nnn1-c1ccc([N+](=O)[O-])cc1,69.7%,90.1%,99.1%,102%,109%,93.3%,98%,108%,123%,111%,92.3%,92.5%,105%,100%,79.5%,96.5%,104%,111%
Cc1ccc(-c2nn(CC(=O)N3CCOCC3)c(N)c2C#N)cc1,99%,108%,99.8%,105%,91.8%,109%,106%,113%,93.1%,108%,105%,98.7%,99.2%,104%,92.5%,101%,102%,108%
CCCCCCCC/C=C\CCCCCCCCOc1ccc(CC(=O)NCC[N+]2(C)CCCC2)cc1,50.3%,58.2%,50.4%,25%,62.1%,104%,-11.8% (active),84.3%,84.2%,111%,77.2%,73.6%,77.2%,54.5%,57.1%,53.2%,37.2%,27.5%
COc1ccc(Cn2cc3c(c2)-c2oncc2CC3)cc1,40.7%,48.9%,83.2%,83.9%,89.8%,67.1%,49.6%,108%,70.9%,33.7%,51.6%,64.3%,-40.8% (active),27.2%,35.4%,29.6%,68.1%,52.3%
COc1ccc(C(=O)/C=C/c2ccc(Cl)cc2)cc1S(N)(=O)=O,-10.3% (active),-31.7% (active),11.5%,78.8%,102%,83.1%,16.6%,61.9%,91.5%,74.9%,69.9%,12.2%,86.2%,13.2%,18%,-78.3% (active),100%,28.2%
O=C(/C=C\c1ccc(O)c(O)c1)c1ccccc1O,-13.3% (active),5.13% (active),69.4%,103%,74.9%,97%,46.3%,73.8%,91.8%,74.3%,67%,5.5% (active),67.9%,67.7%,48%,83.7%,60.7%,60.7%
O=C(CSc1nnc(-c2cc(-c3ccc(Cl)cc3)nc3ccccc23)n1-c1ccccc1)Nc1ccc(Cl)cc1,78.6%,102%,98.3%,102%,108%,94.6%,97.8%,106%,109%,99.4%,96.5%,110%,102%,106%,88.3%,86.3%,111%,102%
CC1(C)CCC[C@]23C(=O)O[C@](O)(C(=O)C4=C[C@@](C)(/C=C/CCCc5ccc6ccc7cccc8ccc5c6c78)CC[C@@]42O)[C@@H]13,9% (active),-21.4% (active),-34.2% (active),-75.7% (active),-92.3% (active),-66.2% (active),-83% (active),-82% (active),-7.13% (active),-18.7% (active),-60.5% (active),-71.9% (active),-92.4% (active),-63.3% (active),-57.4% (active),-91.8% (active),-86% (active),-83.3% (active)
C[C@@H]1N=C(c2ccc(Cl)cc2Cl)Nc2nc3ccccn3c2C1=O,33%,75.2%,68.1%,91.2%,89.5%,50.1%,41.9%,2.44% (active),52%,44.5%,64.3%,55.6%,-16.6% (active),25.2%,16.8%,28.1%,75.4%,23.8%
CCOC(=O)c1c(Nc2nc3ccccc3s2)sc2c1CCC(=O)C2,0.365% (active),12.7%,27.2%,86.7%,8.06% (active),99.5%,44.7%,49.7%,41.1%,87.3%,37%,13.5%,82.6%,19.4%,39.3%,11.4%,104%,47.7%
COc1ccc(CNc2ccc3nc(CCC4CCCCC4)[nH]c3c2)cc1,46.8%,40.2%,73.6%,83.4%,40.1%,82%,61%,75.4%,79.7%,70.3%,41%,96.7%,80.9%,75%,68.4%,50.7%,30.8%,79.8%
O=C1/C(=C/c2ccc(-c3ccc(Cl)cc3)o2)SC(=S)N1CCc1ccc(O)cc1,24.5%,55.5%,16.4%,75.2%,25.6%,44.8%,31.8%,24.1%,36.6%,77.3%,43.9%,64.6%,19.7%,26.6%,77.9%,48.8%,89.6%,22.9%
O=C1c2cccnc2C(=O)c2c1c(C(=O)OCCCN1CCOCC1)c1ccccn21,-2.21% (active),-17.2% (active),-46.2% (active),-11.2% (active),-19.1% (active),-11.6% (active),-3.82% (active),2.32% (active),26.9%,-13.7% (active),4.62% (active),-38.7% (active),-32.4% (active),-39.3% (active),-38.7% (active),-49.6% (active),7.61% (active),15.7%
CN(C)CC1C(=O)O[C@H]2[C@H]1CC/C(COC(=O)NCc1ccc(Cn3c(=O)sn(CCCI)c3=O)cc1)=C\CC[C@@]1(C)O[C@@H]21 (some centres not stated),-28.6% (active),-29.7% (active),-68.2% (active),105%,6.44% (active),99.5%,-81.8% (active),-96.4% (active),82.5%,98.8%,-55.5% (active),50.1%,20.5%,-74.9% (active),-55.4% (active),-73.2% (active),41%,105%
COc1cccc(/C=C2\CCc3ccccc3C2=O)c1,21%,6.5% (active),92.5%,85.9%,88.5%,86.5%,80.7%,89.5%,87.4%,71.4%,75.3%,86.4%,58.2%,52.1%,27.5%,53.4%,94.7%,64%
O=C1NCCN1/N=C/c1c(Cl)n(Cc2ccc(Cl)cc2)c2ccccc12,78.4%,82.6%,78.7%,96.8%,79.1%,146%,24.9%,84.8%,90.3%,90.8%,113%,79.2%,85.6%,108%,84.7%,89.5%,95.9%,110%
